PubChem BioAssay (Tox21)
Results filed as inconclusive are left out. A number with no mark means an inactive call. The source made the active and inactive calls. The call rests on the fitted dose curve; in most records, active means well fitted curve in the direction sought with a large enough effect in the repeat runs; inconclusive means weak or mixed curves; inactive means no such curve, though single readings can be large; an effect the other way counts as inactive or inconclusive.

test: qHTS RealTime-Glo MT Cell Viability Assay in HEK293 cells - 40 hour (AID 1224874); settings: RealTime-Glo luminescence, stronger effect = lower value; further: nearly all actives have a fitted effect of over 50% in size
Method in brief: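 Measured as luminescence from the same continuously cultured HEK293 wells at successive time points (0, 8, 16, 24, 32, 40 h) after compound addition. Reagent present from seeding; dosing at 5 h; incubation 37 C.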
On the % scale 0 is the no-effect control and ±100 the full control effect.

SMILES	max response
CCCC(C)C(O)CC (stereo unspecified)	14.3%
CC(=O)Nc1ccc(OCCOCCOc2ccc(NC(C)=O)cc2)cc1	-1.67%
COC(=O)N/N=C/c1c[n+]([O-])c2ccccc2[n+]1[O-]	5.36%
CN1CCN(C(=O)C2CCCCC2)CC1	0.482%
C=CCCCCCCCCOC(C)=O	0.238%
CN(C)CCCN(C)C	0.838%
CCCCCCCC(=O)N(C)C	4.49%
C=CC(C)(CCC=C(C)C)OC(=O)C(C)C (stereo unspecified)	0.514%
CCOC(=O)COc1ccc2c(C)c(CCN(CC)CC)c(=O)oc2c1Cl	1.31%
Clc1ccc2c(c1)Nc1ccccc1S2	-17.2%
N[C@H]1C(O)O[C@H](CO)[C@@H](O)[C@@H]1O (stereo partly specified)	-1.72%
CN(C)c1ccncc1	-16.5%
CN(C)CCc1c[nH]c2ccc(C[C@H]3COC(=O)N3)cc12	2.27%
Cc1nnc(C(=O)NC(C)(C)c2nc(C(=O)NCc3ccc(F)cc3)c(O)c(=O)n2C)o1	21.7%
CCCCS	0.118%
C[C@@H](CN1CC(=O)NC(=O)C1)N1CC(=O)NC(=O)C1	-3.41%
CCOC(=O)[C@H](CCc1ccccc1)N[C@H]1CS[C@H](c2cccs2)CN(CC(=O)O)C1=O	0.833%
CCCCOCCCC	8.08%
N=C(N)N	-0.588%
CCCC(=O)C(CC)Sc1ccoc1C (stereo unspecified)	-5.27%
C=CCON/C(CCC)=C1\C(=O)CC(C)(C)C(C(=O)OC)=C1O	3.04%
CC/C=C\CCOC(=O)c1ccccc1	-28.3%
CCCCC(CC)COC(=O)CC#N (stereo unspecified)	0.0288%
CC/C=C\CCCCCCCCCCOC(C)=O	-0.318%
Cc1ccc(OC(=O)CC(C)C)cc1	3.9%
O=P(O)(O)C(O)(Cc1cccnc1)P(=O)(O)O	-1.75%
CCN1CCN(C(=O)N[C@@H](C(=O)N[C@@H]2C(=O)N3[C@@H]2SC(C)(C)[C@H]3C(=O)O)c2ccccc2)C(=O)C1=O	1.08%
COc1cc(C(=O)NC2CCCNC2)cc(OC)c1OC (stereo unspecified)	1.36%
COc1cc2nc(N3CCN(C(=O)C4CCCO4)CC3)nc(N)c2cc1OC (stereo unspecified)	-19.2%
CC(C)C[P+](C)(CC(C)C)CC(C)C	-17.7%

test: A CellTox Green Cytotoxicity Assay to monitor cytotoxicity in HEK293 cells - 24 hour (AID 1224875); settings: CellTox Green fluorescence; series mostly up to 76.8 µM; activity change: at the top concentration; further: nearly all actives have a fitted effect of over 45% in size; further: potency means the concentration at half of the fitted maximal effect
Method in brief: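 Homogeneous no-lysis format: HEK293 cell suspension mixed with CellTox Green reagent, seeded, incubated 5 h at 37 C/5% CO2, then dosed by pintool with compound in DMSO.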

SMILES	activity change	Potency
CCCC(C)C(O)CC (stereo unspecified)	2.47%	–
CC(=O)Nc1ccc(OCCOCCOc2ccc(NC(C)=O)cc2)cc1	-7.76% [at 35.3 µM, stronger effect = higher value]	–
CC(C)OC(=O)C(C(=O)OC(C)C)=C1SC=CS1	6.37% [at 35.3 µM, stronger effect = higher value]	–
COC(=O)N/N=C/c1c[n+]([O-])c2ccccc2[n+]1[O-]	–	21.3 µM (active)
CN1CCN(C(=O)C2CCCCC2)CC1	-1.98% [at 35.3 µM, stronger effect = higher value]	–
C=CCCCCCCCCOC(C)=O	9.25%	–
CC(=O)c1ccc2ccc3ccccc3c2c1	-15.5%	–
CN(C)CCCN(C)C	-1.21% [at 6.97 µM, stronger effect = higher value]	–
CCCCCCCC(=O)N(C)C	-0.364%	–
CC(=O)c1c(C)cc(C(C)(C)C)cc1C	–	21.9 µM (active)
C=CC(C)(CCC=C(C)C)OC(=O)C(C)C (stereo unspecified)	-9.46%	–
O=C(OOC(=O)c1ccccc1)c1ccccc1	18.1% [at 35.3 µM, stronger effect = higher value]	–
Clc1ccc2c(c1)Nc1ccccc1S2	7.87% [at 35.3 µM, stronger effect = higher value]	–
CCN(CC)CC(=O)Oc1ccc(NC(C)=O)cc1	-1.02% [at 35.3 µM, stronger effect = higher value]	–
N[C@H]1C(O)O[C@H](CO)[C@@H](O)[C@@H]1O (stereo partly specified)	-1.75% [at 35.3 µM, stronger effect = higher value]	–
CN(C)CCc1c[nH]c2ccc(C[C@H]3COC(=O)N3)cc12	9.79% [at 35.3 µM, stronger effect = higher value]	–
Cc1nnc(C(=O)NC(C)(C)c2nc(C(=O)NCc3ccc(F)cc3)c(O)c(=O)n2C)o1	23.5% [at 35.3 µM, stronger effect = higher value]	–
COC(=O)c1c(C)cc(O)c(C)c1O	-5.68%	–
CCOC(=O)[C@H](CCc1ccccc1)N[C@H]1CS[C@H](c2cccs2)CN(CC(=O)O)C1=O	1.5% [at 35.3 µM, stronger effect = higher value]	–
N=C(N)N	20.7% [at 35.3 µM, stronger effect = higher value]	–
CCCC(=O)C(CC)Sc1ccoc1C (stereo unspecified)	22.2%	–
C=CCON/C(CCC)=C1\C(=O)CC(C)(C)C(C(=O)OC)=C1O	3.43%	–
CC/C=C\CCOC(=O)c1ccccc1	29.8%	–
CC/C=C\CCCCCCCCCCOC(C)=O	2.29%	–
Cc1ccc(OC(=O)CC(C)C)cc1	9.62%	–
CCN1CCN(C(=O)N[C@@H](C(=O)N[C@@H]2C(=O)N3[C@@H]2SC(C)(C)[C@H]3C(=O)O)c2ccccc2)C(=O)C1=O	-1.22% [at 35.3 µM, stronger effect = higher value]	–
COc1cc2nc(N3CCN(C(=O)C4CCCO4)CC3)nc(N)c2cc1OC (stereo unspecified)	-3.55% [at 35.3 µM, stronger effect = higher value]	–

test: A CellTox Green Cytotoxicity Assay to monitor cytotoxicity in HepG2 cells - 16 hour (AID 1224876); settings: CellTox Green fluorescence; series mostly up to 76.8 µM; cytotoxicity increase: at the top concentration; further: nearly all actives have a fitted effect of over 45% in size; further: potency means the concentration at half of the fitted maximal effect
Method in brief: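 Fluorescent DNA-binding dye, 600 HepG2 cells/well, 5 h preincubation then compound in DMSO; same plates read at 0–40 h, 37 C.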

SMILES	cytotoxicity increase	Potency
CCCC(C)C(O)CC (stereo unspecified)	-1.3%	–
CC(C)OC(=O)C(C(=O)OC(C)C)=C1SC=CS1	-5.17% [at 35.3 µM]	–
COC(=O)N/N=C/c1c[n+]([O-])c2ccccc2[n+]1[O-]	–	23.9 µM (active)
CN1CCN(C(=O)C2CCCCC2)CC1	-33.7% [at 35.3 µM]	–
CC(=O)c1ccc2ccc3ccccc3c2c1	3.91%	–
CN(C)CCCN(C)C	-15.4% [at 6.97 µM]	–
CC(=O)c1c(C)cc(C(C)(C)C)cc1C	–	38.9 µM (active)
C=CC(C)(CCC=C(C)C)OC(=O)C(C)C (stereo unspecified)	-12.5%	–
CCOC(=O)COc1ccc2c(C)c(CCN(CC)CC)c(=O)oc2c1Cl	-14.2% [at 35.3 µM]	–
O=C(OOC(=O)c1ccccc1)c1ccccc1	14.6% [at 35.3 µM]	–
COc1ccc(Cl)cc1C	-0.226%	–
N[C@H]1C(O)O[C@H](CO)[C@@H](O)[C@@H]1O (stereo partly specified)	0.808% [at 35.3 µM]	–
O=C1Nc2ccccc2C1=O	-8.51%	–
CN(C)c1ccncc1	-2%	–
CN(C)CCc1c[nH]c2ccc(C[C@H]3COC(=O)N3)cc12	-3.42% [at 35.3 µM]	–
CCCCS	-4.55%	–
C[C@@H](CN1CC(=O)NC(=O)C1)N1CC(=O)NC(=O)C1	0.662% [at 35.3 µM]	–
CCCCOCCCC	14%	–
N=C(N)N	0.684% [at 35.3 µM]	–
CCCC(=O)C(CC)Sc1ccoc1C (stereo unspecified)	26.1%	–
Cc1ccc(OC(=O)CC(C)C)cc1	16.6%	–
O=P(O)(O)C(O)(Cc1cccnc1)P(=O)(O)O	-11.7% [at 35.3 µM]	–
COc1cc(C(=O)NC2CCCNC2)cc(OC)c1OC (stereo unspecified)	-38.1% [at 35.3 µM]	–
COc1cc2nc(N3CCN(C(=O)C4CCCO4)CC3)nc(N)c2cc1OC (stereo unspecified)	-15.5% [at 35.3 µM]	–
